From article PMC5700166
Numbering of substitutions follows the chain as printed.

Legend:
Experiment in all cases: protein-binding microarray (PBM); PBM: ~300 nM protein, 6 mM HEPES pH 7.8, 80 mM KCl, 0.5 mM EDTA, 0.5 mM EGTA, 6% glycerol, 35 ng/ul poly-dIdC, 1% milk, 1 h, room temperature; Ap Aiptasia and Nv Nematostella (sea anemones) / Co Capsaspora / Aq Amphimedon (sponge) / Dm Drosophila / Hu human; RHD is the Rel homology domain; high values mean tight binding
Details in all cases: dsDNA, one strand shown
[1] = target: T1, GST-Ap-NF-kB RHD (Exaiptasia pallida (Aiptasia), UniProt A0A913YAJ5 2-422)
T1 sequence: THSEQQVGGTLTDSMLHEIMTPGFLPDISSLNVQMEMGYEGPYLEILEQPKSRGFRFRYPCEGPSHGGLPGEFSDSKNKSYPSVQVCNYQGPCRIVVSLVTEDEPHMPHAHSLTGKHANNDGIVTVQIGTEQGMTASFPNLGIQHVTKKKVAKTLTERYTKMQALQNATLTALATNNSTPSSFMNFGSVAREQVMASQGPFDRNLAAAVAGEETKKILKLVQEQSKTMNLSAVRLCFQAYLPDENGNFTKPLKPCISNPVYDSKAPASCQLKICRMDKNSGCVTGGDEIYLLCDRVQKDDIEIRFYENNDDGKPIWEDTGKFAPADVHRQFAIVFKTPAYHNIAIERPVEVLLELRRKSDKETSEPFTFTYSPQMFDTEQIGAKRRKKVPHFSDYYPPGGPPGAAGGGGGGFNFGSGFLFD

[2] = target: T2, GST-Nv-NF-kB (Cys allele) (Nematostella vectensis, UniProt E5G601 2-411)
T2 sequence: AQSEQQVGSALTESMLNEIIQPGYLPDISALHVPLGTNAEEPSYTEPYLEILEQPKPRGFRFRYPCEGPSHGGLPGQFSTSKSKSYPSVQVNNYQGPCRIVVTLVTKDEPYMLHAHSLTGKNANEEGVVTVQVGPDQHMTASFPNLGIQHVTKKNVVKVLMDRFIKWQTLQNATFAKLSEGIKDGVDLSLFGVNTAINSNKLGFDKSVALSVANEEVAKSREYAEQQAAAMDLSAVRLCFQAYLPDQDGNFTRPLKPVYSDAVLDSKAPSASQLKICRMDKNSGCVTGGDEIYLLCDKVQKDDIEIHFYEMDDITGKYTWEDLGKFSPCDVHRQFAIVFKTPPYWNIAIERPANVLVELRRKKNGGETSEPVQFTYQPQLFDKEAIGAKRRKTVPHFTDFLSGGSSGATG

[3] = target: T3, GST-Nv-NF-kB (Ser allele) (Nematostella vectensis, UniProt A7UNT2 2-411)
T3 sequence: T2 sequence with Q21R, C66S, S207N, E215Q, V217A, E225K, A268E, D399E

[4] = target: T4, GST-Co-NF-kB (Capsaspora owczarzaki, UniProt F1ARL5 200-546)
T4 sequence: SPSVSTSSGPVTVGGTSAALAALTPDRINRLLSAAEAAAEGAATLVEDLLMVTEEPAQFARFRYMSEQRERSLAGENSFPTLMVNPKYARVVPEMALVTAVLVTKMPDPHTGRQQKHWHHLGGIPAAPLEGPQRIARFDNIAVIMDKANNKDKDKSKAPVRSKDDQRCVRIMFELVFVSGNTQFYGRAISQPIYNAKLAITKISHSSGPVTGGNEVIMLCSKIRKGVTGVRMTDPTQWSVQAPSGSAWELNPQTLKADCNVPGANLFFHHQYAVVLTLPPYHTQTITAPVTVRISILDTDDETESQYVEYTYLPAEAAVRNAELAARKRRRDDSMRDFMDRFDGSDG

[5] = target: T5, GST-Dm-Relish (Drosophila melanogaster, UniProt Q94527 99-473)
T5 sequence: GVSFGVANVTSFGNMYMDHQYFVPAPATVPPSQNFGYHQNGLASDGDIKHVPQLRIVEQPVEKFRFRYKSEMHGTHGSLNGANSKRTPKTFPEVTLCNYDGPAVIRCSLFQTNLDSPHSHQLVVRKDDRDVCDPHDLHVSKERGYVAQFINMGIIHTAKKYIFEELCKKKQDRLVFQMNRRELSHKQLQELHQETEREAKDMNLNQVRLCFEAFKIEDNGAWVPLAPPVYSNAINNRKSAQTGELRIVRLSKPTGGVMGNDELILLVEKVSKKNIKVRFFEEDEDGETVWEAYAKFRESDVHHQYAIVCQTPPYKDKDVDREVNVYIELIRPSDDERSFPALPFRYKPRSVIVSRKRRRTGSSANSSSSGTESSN

[6] = target: T6, GST-Aq-NF-kB (Amphimedon queenslandica, UniProt A9Y5G7 2-389)
T6 sequence: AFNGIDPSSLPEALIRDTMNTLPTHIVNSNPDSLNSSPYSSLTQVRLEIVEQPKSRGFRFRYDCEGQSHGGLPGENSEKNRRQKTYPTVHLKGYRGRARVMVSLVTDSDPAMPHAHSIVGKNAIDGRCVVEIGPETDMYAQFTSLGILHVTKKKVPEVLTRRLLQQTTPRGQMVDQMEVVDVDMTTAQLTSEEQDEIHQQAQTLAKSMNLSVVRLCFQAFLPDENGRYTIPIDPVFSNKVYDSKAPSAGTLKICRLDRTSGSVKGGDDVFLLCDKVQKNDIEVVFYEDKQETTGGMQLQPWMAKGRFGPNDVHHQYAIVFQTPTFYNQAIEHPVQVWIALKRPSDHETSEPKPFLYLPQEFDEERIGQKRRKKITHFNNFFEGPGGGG

[7] = target: GST-Hu-p50 (Homo sapiens, UniProt P19838 7-356)
Sequence of GST-Hu-p50 (P19838 7-356): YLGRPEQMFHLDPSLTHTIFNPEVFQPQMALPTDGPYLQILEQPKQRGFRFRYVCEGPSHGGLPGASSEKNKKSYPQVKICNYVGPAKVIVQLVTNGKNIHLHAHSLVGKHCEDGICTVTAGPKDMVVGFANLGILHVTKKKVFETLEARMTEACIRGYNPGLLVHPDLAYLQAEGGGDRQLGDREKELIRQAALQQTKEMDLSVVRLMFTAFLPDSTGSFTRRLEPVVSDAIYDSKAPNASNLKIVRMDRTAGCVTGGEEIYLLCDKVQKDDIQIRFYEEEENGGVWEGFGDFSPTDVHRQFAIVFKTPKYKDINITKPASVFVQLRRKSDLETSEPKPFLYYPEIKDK

Sequence	binding signal [1] [z-score]	binding signal [2] [z-score]	binding signal [3] [z-score]	binding signal [4] [z-score]	binding signal [5] [z-score]	binding signal [6] [z-score]	binding signal [7] [z-score]
CCGATTAACATCAGGGGAAGTACTGATGTTAATCGGGTCTTGATTCGCTTGACGCTGCTG	7.14	8.22	9.13	5.32	10.7	7.89	6.9
CCGATTAACATCAGGGGATTTCATGATGTTAATCGGGTCTTGATTCGCTTGACGCTGCTG	9.36	9.75	10.8	3.46	8.36	6.85	7.42
CCGATTAACATCAGGGGATTCCATGATGTTAATCGGGTCTTGATTCGCTTGACGCTGCTG	9.19	9.04	9.49	3.19	10	6.89	6.77
CCGATTAACATCAGGGGGACACCTGATGTTAATCGGGTCTTGATTCGCTTGACGCTGCTG	5.64	4.46	4.25	5.26	4.25	5.46	4.49
CCGATTAACATCAAGGGGGATATTGATGTTAATCGGGTCTTGATTCGCTTGACGCTGCTG	5.89	6.77	7.37	5.64	5.23	6.15	6.33
CCGATTAACATCAGGCAACCCCCTGATGTTAATCGGGTCTTGATTCGCTTGACGCTGCTG	5.96	3.96	3.97	2.03	6.58	6.21	5.13
CCGATTAACATCAAGTATTCCCCTGATGTTAATCGGGTCTTGATTCGCTTGACGCTGCTG	8.17	9.28	8.86	7.58	7.14	6.74	5.87
CCGATTAACATCAAGGGGGGATGTGATGTTAATCGGGTCTTGATTCGCTTGACGCTGCTG	5.69	4.01	5.38	4.75	4.07	4.34	4.32
CCGATTAACATCAGGATAACCCCTGATGTTAATCGGGTCTTGATTCGCTTGACGCTGCTG	4.52	3.22	1.82	1.72	2.74	5.12	3.08
CCGATTAACATCAATTTACCCCCTGATGTTAATCGGGTCTTGATTCGCTTGACGCTGCTG	6.21	4.95	6.18	8.79	3.42	4.56	5.04
CCGATTAACATCAGGGGTAATTATGATGTTAATCGGGTCTTGATTCGCTTGACGCTGCTG	3.8	4.02	4.62	6.05	2.03	3.96	4.51
CCGATTAACATCAGGGAATTTCATGATGTTAATCGGGTCTTGATTCGCTTGACGCTGCTG	5	7.17	7.08	3.61	4.49	5.84	5.25
